Assay results from PubChem BioAssay.
A number with no mark means an inactive call. The source made the active and inactive calls.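 How the source made its calls: active means z-score of at least 1.8 in each of two replicates, scored against plate mean and spread of sample wells; inactive means the rest.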

Test: galactose survival enhancers in mitochondrial complex I cybrids – cell-based, galactose medium, ATP luminescence, primary screen (AID 1645843);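 further: positive z means more ATP and so rescue of galactose-driven cybrid death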
Settings: complex I mutant cybrid cells, 72 h, stronger effect = higher value

Compound | z-score
Cc1ccccc1N1CCCN(C(=O)CCC(C)C)CC1 | 3.28 (active)
CN(C)Cc1cn(CC2CCN(C(=O)CC3CCCCCC3)CC2)nn1 | -0.47
Cc1cc(NC(=O)Cn2c(C)nc(Cl)c2Cl)n(C2CCCCC2)n1 | -0.41
Cc1ccccc1C1CCCN(C(=O)c2cc(C(C)C)no2)C1 (stereo unspecified) | 2.95 (active)
O=C(c1ccc(-n2ccnc2)cc1)N1CCc2[nH]nc(-c3ccccc3)c2C1 | -1
Cc1cccc2c(C(=O)N3CCC(C)(C)C3)cc(-c3cnc(C4CC4)nc3)nc12 | 2.3 (active)
Cc1cc(CN(C)Cc2ccc(-c3nc(C)c(C)c(=O)[nH]3)cc2)ccn1 | -0.52
O=C1CN(c2ncnc3sccc23)CCN1Cc1ccc(F)cc1 | 0.19
CCCC[C@@H]1C[C@@H]1C(=O)N1CCC(n2cc(CC(C)C)nn2)CC1 | -0.07
O=C(C1CCCCCC1)N1CCC(n2cc(-c3ccccc3)nn2)CC1 | -0.495
O=C(Nc1cccnc1)c1csc(Cc2ccccc2)n1 | -0.815
c1ccc(Cc2noc(-c3cccc4nccnc34)n2)cc1 | 2.6 (active)
Cc1nc(C(=O)N2CCCC(Cn3cc(-c4ccsc4)nn3)C2)cs1 (stereo unspecified) | -0.08
CCC1(CC)CC1C(=O)N1CCC(n2cc(C3CCCCC3)nn2)CC1 (stereo unspecified) | 0.07
CC1(C)C2(c3nc(Cc4c(F)cccc4Cl)no3)CC[C@@]1(C)C(=O)O2 | -0.525
CCC1CN(C(=O)c2cc(-c3cnn(C)c3)nc3c(C)c(C)ccc23)CCO1 (stereo unspecified) | 3.04 (active)
